{"source": "PubChem BioAssay (Tox21)", "note": "Active and inactive are the calls of the source. Calls come from the whole dose curve; as a rule, active = well fitted curve in the direction sought with a large enough effect in the repeat runs; inconclusive = weak or mixed curves; inactive = flat fitted curve, though single readings scatter. % is set by controls: 0 for no effect and ±100 for the full control effect.", "data": [{"assay": "qHTS assay to test for compound auto fluorescence at 590 nm (red) in HepG2 cells (AID 720674)", "details": "HepG2 autofluorescence, red 540/590 nm, 1 h; series mostly up to 46 µM; fluorescence, relative to Rose Bengal: at the top concentration", "procedure,_shortened": "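We screened compounds on adherent HepG2 cells, incubating them for an hour at 37 C in 5% CO2 before reading emission at 590 nm under 540 nm excitation; values reflect equivalence to Rose Bengal sodium fluorescence.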", "values": [{"smiles": "COC1=C(OC)C(=O)C(C/C=C(\\C)CC/C=C(\\C)CC/C=C(\\C)CC/C=C(\\C)CC/C=C(\\C)CC/C=C(\\C)CC/C=C(\\C)CC/C=C(\\C)CC/C=C(\\C)CCC=C(C)C)=C(C)C1=O", "outcome": "inactive"}, {"smiles": "COC(=O)C(CN)c1c[nH]c2ccc(OC)cc12", "note": "(stereo unspecified)", "fluorescence, relative to Rose Bengal": "0.772% (inactive)"}, {"smiles": "CC(C)CCC[C@@H](C)[C@H]1CC[C@H]2[C@@H]3CC=C4C[C@@H](O)CC[C@]4(C)[C@H]3CC[C@]12C", "fluorescence, relative to Rose Bengal": "-0.868% (inactive)"}, {"smiles": "C=N[C@@H](C(=O)N[C@@H]1C(=O)N2[C@@H]1SC(C)(C)[C@@H]2C(=O)O)c1ccccc1", "fluorescence, relative to Rose Bengal": "-0.331% (inactive)"}, {"smiles": "Cc1c(O)c(=O)ccn1C", "fluorescence, relative to Rose Bengal": "0.364% (inactive)"}, {"smiles": "CCOC(=O)COc1ccc2c(=O)cc(-c3ccccc3)oc2c1", "outcome": "inactive"}, {"smiles": "O=P(O)(O)CP(=O)(O)O", "fluorescence, relative to Rose Bengal": "0.234% (inactive)"}, {"smiles": "CC12CCC(C1)C(C)(C)C2=O", "note": "(stereo unspecified)", "fluorescence, relative to Rose Bengal": "0.563% (inactive)"}, {"smiles": "CC(=O)Nc1ccc(OC(C)=O)cc1", "fluorescence, relative to Rose Bengal": "-0.073% (inactive)"}, {"smiles": "CCN(CC)CCOC[C@H]1O[C@@H](O)[C@H](OCCN(CC)CC)[C@@H](O)[C@@H]1O", "fluorescence, relative to Rose Bengal": "-0.009% (inactive)"}, {"smiles": "OCC1(CO)COC(C(Cl)(Cl)Cl)OC1", "fluorescence, relative to Rose Bengal": "0.0014% (inactive)"}, {"smiles": "C=C1[C@H](CO)[C@@H](O)C[C@@H]1n1cnc2c(=O)[nH]c(N)nc21", "fluorescence, relative to Rose Bengal": "-0.0182% (inactive)"}, {"smiles": "O=S(=O)(O)CC(S)CS", "note": "(stereo unspecified)", "fluorescence, relative to Rose Bengal": "-0.168% (inactive)"}, {"smiles": "COc1ccc(/C=N/NC(=O)c2ccncc2)c(C(=O)O)c1OC", "fluorescence, relative to Rose Bengal": "-0.164% (inactive)"}, {"smiles": "CCCCCCCCCCCCCCCCCCOCC(COP(=O)([O-])OCC[N+](C)(C)C)OC", "note": "(stereo unspecified)", "fluorescence, relative to Rose Bengal": "0.0933% (inactive)"}, {"smiles": "NC(=O)CC[C@@H]1NC(=O)[C@H](Cc2ccccc2)NC(=O)[C@H](Cc2ccc(O)cc2)NC(=O)[C@@H](N)CSSC[C@@H](C(=O)N2CCC[C@H]2C(=O)N[C@@H](CCCN=C(N)N)C(=O)NCC(N)=O)NC(=O)[C@H](CC(N)=O)NC1=O", "outcome": "inactive"}, {"smiles": "CCC[C@@H]1C[C@@H](C(=O)N[C@@H]([C@H]2O[C@H](SC)[C@H](OP(=O)(O)O)[C@@H](O)[C@H]2O)[C@H](C)Cl)N(C)C1", "outcome": "inactive"}, {"smiles": "C[C@H](NCCc1ccc(O)cc1)[C@H](O)c1ccc(O)cc1", "fluorescence, relative to Rose Bengal": "0.0211% (inactive)"}, {"smiles": "CC(C)(COP(=O)(O)OP(=O)(O)OC[C@H]1O[C@@H](n2cnc3c(N)ncnc32)[C@H](O)[C@@H]1OP(=O)(O)O)C(O)C(=O)NCCC(=O)NCCS", "note": "(stereo partly specified)", "fluorescence, relative to Rose Bengal": "-0.347% (inactive)"}, {"smiles": "CC(CNC(=O)c1cccnc1)NC(=O)c1cccnc1", "note": "(stereo unspecified)", "fluorescence, relative to Rose Bengal": "-0.61% (inactive)"}, {"smiles": "O=C(O)c1cc(O)c2c(c1)[C@H]([C@H]1c3cc(C(=O)O)cc(O)c3C(=O)c3c(O[C@@H]4O[C@H](CO)[C@@H](O)[C@H](O)[C@H]4O)cccc31)c1cccc(O[C@@H]3O[C@H](CO)[C@@H](O)[C@H](O)[C@H]3O)c1C2=O", "fluorescence, relative to Rose Bengal": "-0.375% (inactive)"}, {"smiles": "C=CCN1C(=O)C(CC(C)C)NC1=S", "note": "(stereo unspecified)", "outcome": "inactive"}, {"smiles": "C[C@H](O)CN(C)C", "fluorescence, relative to Rose Bengal": "-0.407% (inactive)"}, {"smiles": "CNC(=O)OCc1cccc(COC(=O)NC)n1", "fluorescence, relative to Rose Bengal": "0.0943% (inactive)"}, {"smiles": "NC(=O)[C@H]1O[C@@H](O)[C@H](O)[C@@H](O)[C@@H]1O", "fluorescence, relative to Rose Bengal": "0.301% (inactive)"}, {"smiles": "O=P(O)(O)C(O)(Cn1ccnc1)P(=O)(O)O", "fluorescence, relative to Rose Bengal": "0.218% (inactive)"}, {"smiles": "NC(=O)[C@@H]1C[C@]2(NC(=O)NC2=O)c2cc(F)ccc2O1", "fluorescence, relative to Rose Bengal": "-0.828% (inactive)"}, {"smiles": "COc1ccc([C@@H]2CC(=O)c3c(O)cc(O[C@@H]4O[C@H](CO[C@@H]5O[C@@H](C)[C@H](O)[C@@H](O)[C@H]5O)[C@@H](O)[C@H](O)[C@H]4O)cc3O2)cc1O", "fluorescence, relative to Rose Bengal": "-0.0395% [at 18.6 µM] (inactive)"}, {"smiles": "CC[C@H]1OC(=O)C[C@@H](O)[C@H](C)[C@@H](O[C@@H]2O[C@H](C)[C@@H](O[C@H]3C[C@@](C)(O)[C@@H](O)[C@H](C)O3)[C@H](N(C)C)[C@H]2O)[C@@H](CC=O)C[C@@H](C)C(=O)/C=C/C(C)=C/[C@@H]1CO[C@@H]1O[C@H](C)[C@@H](O)[C@@H](OC)[C@H]1OC", "outcome": "inactive"}, {"smiles": "NC(=O)C1c2ccccc2CCc2ccccc21", "fluorescence, relative to Rose Bengal": "0.916% (inactive)"}, {"smiles": "CC(C)=CCC/C(C)=C/CC/C(C)=C/CC/C(C)=C/CC1=C(C)C(=O)c2ccccc2C1=O", "outcome": "inactive"}, {"smiles": "COc1cc2c(c(OC)c1OC)-c1c(cc3c(c1OC)OCO3)C[C@@H](C)[C@](C)(O)C2", "outcome": "inactive"}, {"smiles": "O=C1CCC(c2ccccc2)(C2CCN(Cc3ccccc3)CC2)C(=O)N1", "note": "(stereo unspecified)", "fluorescence, relative to Rose Bengal": "-0.67% (inactive)"}, {"smiles": "O=C(Cn1cnnn1)N[C@@H]1C(=O)N2C(C(=O)O)=C(CSc3nncs3)CS[C@H]12", "outcome": "inactive"}, {"smiles": "CN[C@H](CC(C)C)C(=O)N[C@H]1C(=O)N[C@@H](CC(N)=O)C(=O)N[C@H]2C(=O)N[C@H]3C(=O)N[C@H](C(=O)N[C@@H](C(=O)O)c4cc(O)cc(O)c4-c4cc3ccc4O)[C@H](O)c3ccc(c(Cl)c3)Oc3cc2cc(c3O[C@@H]2O[C@H](CO)[C@@H](O)[C@H](O)[C@H]2O[C@H]2C[C@](C)(N)C(O)[C@H](C)O2)Oc2ccc(cc2Cl)[C@H]1O", "note": "(stereo partly specified)", "outcome": "inactive"}, {"smiles": "CC[C@H]1OC(=O)[C@H](C)C(=O)[C@H](C)[C@@H](O[C@@H]2O[C@H](C)C[C@H](N(C)C)[C@H]2O)[C@](C)(OC)C[C@@H](C)C(=O)[C@H](C)[C@H]2N(CCCCn3cnc(-c4cccnc4)c3)C(=O)O[C@]12C", "outcome": "inactive"}]}]}
